# Assay results published in ChEMBL document CHEMBL1157539, “Thousands of chemical starting points for antimalarial lead identification” (Nature, 2010).
# Tests used:
# Format in all cases: functional
# Plasmodium falciparum [1] = assay: GSK_TCMDC: Inhibition of Plasmodium falciparum 3D7 in whole red blood cells, using parasite LDH activity as an index of growth. Test compounds present at 2uM
# Plasmodium falciparum [2] = assay: GSK_TCMDC: Inhibition of Plasmodium falciparum Dd2 in whole red blood cells, using parasite LDH activity as an index of growth. Test compounds present at 2uM
# HepG2 = assay: GSK_TCMDC: Percent inhibition of human HepG2 cell line. Test compounds present at 10uM.
Structure (SMILES),Inhibition (Plasmodium falciparum [1]),Inhibition (Plasmodium falciparum [2]),Inhibition (HepG2)
Cc1cccc(Nc2nccc(NCC(O)c3ccc(C(F)(F)F)cc3)n2)c1 (stereo unspecified),100%,54%,11%
NC(=O)c1cc(-c2ccccc2)cc2c(C3CCC(NCc4ccccc4)C3)c[nH]c12 (stereo unspecified),95%,30%,99%
Cl.O=c1cc(NCCCNCc2cc3ccc(Br)cc3s2)[nH]c2ccccc12,92%,8%,18%
Cl.N#Cc1cccc(NC(=O)Nc2ccc3c(c2)CCN(C2CCC2)CC3)c1,91%,26%,22%
O=C(NC1CC1)c1cnc(N2CCN(Cc3ccc(Cl)cc3)CC2)c(Cl)c1.O=C(O)C(F)(F)F,93%,91%,39%
Cc1cc(C)c(O)c(-c2cc(C(=O)Nc3ccc(S(=O)(=O)N4CC(C)OC(C)C4)cc3)[nH]n2)c1 (stereo unspecified),95%,16%,31%
Cc1cc(C(=O)CN2C(=O)NC(C)(c3cccc4ccccc34)C2=O)c(C)n1Cc1ccco1 (stereo unspecified),90%,23%,0%
Br.Cc1cc(F)ccc1Nc1nc(N(C)c2ccccc2)c2cccc(O)c2n1,92%,81%,38%
CNC(=O)c1ccccc1Nc1cc(Nc2cc(OC)ccn2)ncc1Cl.O=CO,100%,100%,69%
Cc1cc2cc(/C=C/C(=O)NC3CCC(CCN4CCc5ccc(C#N)cc5CC4)CC3)ccc2[nH]1.Cl (stereo unspecified),85%,49%,6%
Cc1ncc([N+](=O)[O-])n1CCOC(=O)NC(NCC1COc2ccccc2O1)C(Cl)(Cl)Cl (stereo unspecified),100%,78%,0%
O=C(Nc1cccc(N2CCC(NCc3cccnc3)CC2)c1)c1cccc(C(F)(F)F)c1,98%,2%,26%
CCN1CCN(c2cc(C)c3cc(NC(=O)c4cc(OC)cc(OC)c4)ccc3n2)CC1,100%,90%,0%
Br.CCc1c(CCNCCCCCCNCCc2ccc(Br)cc2)ccc(O)c1O,95%,1%,11%
O=C(/C=C/c1ccc(Cl)c(Cl)c1)NC1CCC(CN2CCC(Cc3cc4ccccc4[nH]3)CC2)CC1 (stereo unspecified),100%,74%,99%
CCCCCCc1cc(OC)c(OC)cc1C(C)Nc1ccnc2cc(Cl)ccc12 (stereo unspecified),95%,79%,6%

Structure (SMILES),Inhibition (Plasmodium falciparum [1]),Inhibition (Plasmodium falciparum [2]),Inhibition (HepG2)
Fc1ccc(OC2CN(c3nccc(NCc4ccccc4Cl)n3)C2)cc1,98%,99%,0%
CCOC(=O)c1cc2c(CCN3C(=O)c4ccccc4C3=O)cn(C)c2cc1-c1ccncc1,100%,90%,99%
Cc1cc(N2CCCC2)nc(Nc2ccc(NC(=O)c3ccco3)cc2)n1,100%,43%,23%
Cc1cccnc1Nc1nc(-c2ccccn2)cs1,96%,99%,60%
OC(c1ccc(Cl)cc1)(c1ccc(Cl)cc1)C(c1ccc(Cl)cc1)n1ccnc1 (stereo unspecified),100%,100%,15%
CC(C)CNCc1ccc(-c2cccc(CNc3ccc4ncccc4c3)c2)cc1.O=C(O)C(F)(F)F,96%,31%,29%
COc1ccc(N2CCN(CCCCNC(=O)c3ccc(NC(=O)c4cc(Cl)cc(Cl)c4)cc3)CC2)c(OC)c1.Cl,100%,84%,21%
O=C(O)C(F)(F)F.Oc1ccc(CCNc2nc(NCCCOc3ccccc3-c3ccc(F)cc3)nc(N3CCNCC3)n2)cc1,85%,8%,30%
Cc1nc(N)nc(N)c1-c1ccc(Br)c([N+](=O)[O-])c1,95%,2%,64%
Cc1cccc2nc(-c3ccc(-c4ccc(CN5CCN(c6ccncc6)CC5)cc4)cc3)[nH]c12.O=C(O)C(F)(F)F,100%,100%,98%
Cc1nc(N)nc(N)c1OCCCCCCOc1ccccc1.Cl,95%,0%,59%
CCCCN(CCCC)CCOc1cc2c(cc1OC)CCN2C(=O)/C=C/c1ccccc1Cl.Cl,87%,31%,13%
CN1CCCC(OC(=O)c2ccccc2)C1 (stereo unspecified),100%,0%,4%
CCC(CN1C(=O)C(c2ccccc2)(c2ccccc2)N=C1N)c1ccccc1.O=CO (stereo unspecified),98%,98%,11%
Cc1cc(N)c2cc(NC(=O)c3cccc4ccccc34)ccc2n1.Cl,98%,13%,18%
Cc1ccc(CNC(=O)[C@H](Cc2ccccc2)Nc2cc(C)nc(NCCc3ccc(F)cc3)n2)cc1.O=C(O)C(F)(F)F,98%,22%,10%
